PubChem BioAssay
The source made the active and inactive calls.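 Rule for the calls: active = inhibition above the hit cutoff set in the earlier primary screen (cut at about 27% in these data); inactive = the rest.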

target: Protein phosphatase methylesterase 1 (Homo sapiens) (UniProt Q9Y570); assay: PME-1 inhibitor activity retest, confirmation, biochemical, fluorescence polarization, FP-Rh probe, triplicate (AID 2171); settings: recombinant PME-1, FP-Rh probe fluorescence polarization; at 5.9 µM; active compounds read high;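 note: 0% = enzyme with DMSO and 100% = wells lacking PME-1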
Sequence (Q9Y570 whole entry, looked up): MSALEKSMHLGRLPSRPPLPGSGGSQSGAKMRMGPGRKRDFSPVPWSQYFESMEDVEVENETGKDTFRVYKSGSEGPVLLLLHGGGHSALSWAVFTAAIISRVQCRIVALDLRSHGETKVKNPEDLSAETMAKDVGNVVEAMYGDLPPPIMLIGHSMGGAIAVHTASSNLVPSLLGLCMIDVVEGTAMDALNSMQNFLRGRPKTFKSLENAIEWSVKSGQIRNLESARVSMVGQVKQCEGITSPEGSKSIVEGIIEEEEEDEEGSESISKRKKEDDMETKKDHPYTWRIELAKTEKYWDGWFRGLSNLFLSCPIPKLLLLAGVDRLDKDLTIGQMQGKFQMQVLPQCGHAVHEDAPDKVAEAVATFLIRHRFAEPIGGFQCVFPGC

Compound	inhibition
CC(C)=CCc1cc2c(=O)c3c(O)c4c(cc3oc2c(O)c1O)OC(C)C4(C)C (centres undefined)	-51.2% (inactive)
Cn1c(O)c(/C=N/NC(=O)c2cc3ccccc3cc2O)c2ccccc21	58.7% (active)
O=C(O)CSc1cc(NS(=O)(=O)c2ccc(Cl)cc2)c2ccccc2c1O	14.2% (inactive)
O=c1[nH]n2c(=O)c3c([nH]c2c1N=Nc1cccc(Cl)c1)CCCC3	61.8% (active)
Fc1ccc2nc(Nc3nc4cc5c(cc4s3)OCO5)sc2c1	2.53% (inactive)
N#C/C(N=Nc1ccccc1O)=N\Nc1ccccc1O	53.1% (active)
N=C1CCC(=N)c2c1c(O)c1ccccc1c2O	21.1% (inactive)
COc1ccc(-c2sc(Nc3ccc(F)c(F)c3F)nc2CCC(=O)NN)cc1	24.1% (inactive)
CCN(CC)c1nc2c3c(nc4c(c3c1C#N)CC(=O)N4c1ccc(Cl)cc1)NC(C)=N2	9.8% (inactive)
O=c1[nH][nH]c2cc(=O)n(-c3cccc(C(F)(F)F)c3)nc12	28.5% (active)
CC1=CC(C)(C)N2C(=O)C(=Nc3ccc(O)cc3)c3cccc1c32	4.13% (inactive)
Oc1[nH]c2ccccc2c1C=Nc1ccc2c(c1)OCO2	23.6% (inactive)
COc1ccc(-c2cc(-c3c(O)c(OC)c4occc4c3OC)[nH]n2)cc1OC	12.9% (inactive)
O=S(=O)(Nc1nc2ccccc2nc1Nc1cccc(S(=O)(=O)N2CCCCC2)c1)c1ccccc1	34.9% (active)
COc1ccccc1NC(=O)c1sc2nc(-c3ccco3)ccc2c1N	71.6% (active)
Cc1ccsc1/C=N/n1c(-c2cc(-c3ccccc3)n[nH]2)n[nH]c1=S	22% (inactive)
CCc1ccc2[nH]c(O)c(N=NC3=NC(=O)CS3)c2c1	44% (active)
COc1cccc(NC(=O)Nc2nnc(N3CCCCC3C)s2)c1 (centres undefined)	50.6% (active)
Cc1cc(NS(=O)(=O)c2ccc(Nc3nc(-c4sc(NC(=O)c5ccccc5)nc4C)cs3)cc2)no1	70.6% (active)
Cc1cc(N/N=C/c2ccc(O)c(C)c2O)nc(-c2ccccc2O)n1	27.9% (active)

Compound	inhibition
COc1ccc(N=Nc2nc3ccc(Br)cc3n2C)cc1	29.7% (active)
O=C(/C=C1\NC2(CCCC2)Cc2ccccc21)C(=O)N/N=C/c1ccc(O)c(O)c1	-18.9% (inactive)
O=C(O)c1cc(NN=C2c3ccccc3-c3ccccc32)ccc1Cl	41.9% (active)
CCOc1ccc(/C=N/Nc2cc(N3CCOCC3)nc(C)n2)c(O)c1	26.4% (active)
COC(=O)N1C(=O)[C@](c2ccc(OC)cc2)(C(C)C)N1C(=O)OC	48.2% (active)
O=C(OCCN(C1=NS(=O)(=O)c2ccccc21)c1ccc(Cl)cc1)c1ccco1	20.6% (inactive)
CCc1ccc2nc(SCC(=O)N3CC(=O)Nc4ccccc43)c(C#N)cc2c1	15.3% (inactive)
Cc1[nH]c2c(C)cccc2c1CCNC(=O)c1ccc2c(c1[N+](=O)[O-])C(=O)c1ccccc1C2=O	75.1% (active)
CCOc1ccc2nc(SCC(=O)Nc3ccc4c(c3)OCCO4)[nH]c2c1	25.3% (inactive)
CC(=O)NC(c1cccs1)c1cc([N+](=O)[O-])c2cccnc2c1O (centres undefined)	12% (inactive)
Cc1ccc2[nH]c(C)c(/C=N/Nc3nc4ccccc4s3)c2c1	41.1% (active)
O=C(Nc1ccc2[nH]c(=S)sc2c1)Nc1ccccc1F	67.4% (active)
O=C(N/N=C/c1c(Cl)[nH]c2ccccc12)c1ccc2c(c1)OCCO2	20.6% (inactive)
CN1C(=O)NC(c2ccccc2[N+](=O)[O-])C2=C1CCCC2=O (centres undefined)	51.5% (active)
Cc1cccc(OCCn2cc(/C=N/NC(=O)c3ccncc3)c3ccccc32)c1	2.22% (inactive)
COc1cc(/C=N/Nc2nc(-c3ccc(S(=O)(=O)N(C)C)cc3)cs2)ccc1O	19.7% (inactive)
Cn1c2ccccc2c2cc(/C=N/NC(=O)c3ccc(N)cc3)ccc21	19.7% (inactive)
N#Cc1c(N)nc2c3c(sc(=N)c2c1N)NC(=O)CC3c1c(F)cccc1Cl (centres undefined)	38.2% (active)
COc1ccc(Nc2cnn(-c3nc4ccccc4s3)c(=O)c2Cl)cc1	37.3% (active)
